Data from the supplement of paper PMC3545927.
The other results are listed elsewhere or left out. The true hit rate is not given.

Target: furin, P09958
Test: furin cleavage Z-score vs untreated control; higher = more cleavage, active = 3.5 or more, inactive = 1 or less, 8 variable residues between constant flanks
Outline: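 Purified furin cleaved 8-mer peptides that were fused to a cDNA oligonucleotide and held on magnetic beads by their N-terminus. Each 0.01 ml reaction used a 1:10 enzyme:substrate ratio in 50 mM HEPES pH 7.5 with CaCl2 and NaCl and ran 7.5, 15 or 30 min. Released DNA was adapter-tagged by PCR and sequenced, and read counts gave abundance. The cleavage Z-score came from log counts against furin-free reactions, lowess-adjusted and scaled by median absolute deviation.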

Chain of furin, P09958 (P09958 whole entry): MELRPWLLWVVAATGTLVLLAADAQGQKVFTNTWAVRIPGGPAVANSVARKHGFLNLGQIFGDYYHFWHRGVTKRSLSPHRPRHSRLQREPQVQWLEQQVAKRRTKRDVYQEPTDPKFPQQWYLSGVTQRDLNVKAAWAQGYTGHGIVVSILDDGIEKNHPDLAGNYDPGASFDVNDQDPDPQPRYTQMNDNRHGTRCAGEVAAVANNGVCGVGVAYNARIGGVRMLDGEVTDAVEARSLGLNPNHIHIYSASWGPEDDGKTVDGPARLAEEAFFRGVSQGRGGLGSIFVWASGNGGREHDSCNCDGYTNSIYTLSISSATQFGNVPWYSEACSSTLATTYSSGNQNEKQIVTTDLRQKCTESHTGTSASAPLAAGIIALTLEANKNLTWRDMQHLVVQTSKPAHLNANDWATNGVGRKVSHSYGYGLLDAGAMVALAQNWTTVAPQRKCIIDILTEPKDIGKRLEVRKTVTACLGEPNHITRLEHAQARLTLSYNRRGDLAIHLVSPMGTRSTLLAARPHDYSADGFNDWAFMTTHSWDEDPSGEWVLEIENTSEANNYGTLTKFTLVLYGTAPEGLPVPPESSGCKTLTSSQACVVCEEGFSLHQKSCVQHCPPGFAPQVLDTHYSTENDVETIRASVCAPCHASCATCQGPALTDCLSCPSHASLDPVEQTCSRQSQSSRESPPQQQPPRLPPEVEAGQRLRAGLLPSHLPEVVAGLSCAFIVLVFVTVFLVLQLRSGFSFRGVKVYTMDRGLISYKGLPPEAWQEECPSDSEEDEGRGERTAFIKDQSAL

In the case of CAARARLPRDAGNASASA [FS-1185], the “furin cleavage Z-score” value (7.5 min) is reported as 9.09 (active), the “furin cleavage Z-score” value (15 min) is reported as 9.62 (active) and the “furin cleavage Z-score” value (30 min) is reported as 6.75 (active).

With CAARGRGGRDAGNASASA [FS-978] the “furin cleavage Z-score” value (7.5 min) was 0.0621 (inactive), the “furin cleavage Z-score” value (15 min) was -0.261 (inactive) and the “furin cleavage Z-score” value (30 min) was -0.608 (inactive).

For CAACPRRARGAGNASASA [FS-1297], the “furin cleavage Z-score” value (7.5 min) was -0.34 (inactive), the “furin cleavage Z-score” value (15 min) was -0.615 (inactive) and the “furin cleavage Z-score” value (30 min) was -0.259 (inactive).

In the case of CASQARLGRIAGNASASA [FS-301], the “furin cleavage Z-score” value (7.5 min) is reported as -1.06 (inactive), the “furin cleavage Z-score” value (15 min) is reported as -0.739 (inactive) and the “furin cleavage Z-score” value (30 min) is reported as -0.311 (inactive).

In the case of CAARARLGRQAGNASASA [FS-400], the “furin cleavage Z-score” value (7.5 min) is reported as 5.77 (active), the “furin cleavage Z-score” value (15 min) is reported as 6.39 (active) and the “furin cleavage Z-score” value (30 min) is reported as 5.75 (active).

With CATRARLSRPAGNASASA [FS-1098] the “furin cleavage Z-score” value (7.5 min) was -0.0765 (inactive), the “furin cleavage Z-score” value (15 min) was -0.0832 (inactive) and the “furin cleavage Z-score” value (30 min) was -0.467 (inactive).

CATWMNSTGFAGNASASA [HC437] was tested, and the “furin cleavage Z-score” value (7.5 min) was 0.658 (inactive), the “furin cleavage Z-score” value (15 min) was 2.27 and the “furin cleavage Z-score” value (30 min) was -0.141 (inactive).

For CATTPCSGSDAGNASASA [HC1931], the “furin cleavage Z-score” value (7.5 min) was -0.759 (inactive), the “furin cleavage Z-score” value (15 min) was -0.942 (inactive) and the “furin cleavage Z-score” value (30 min) was -0.913 (inactive).

With CARPKRLDSAAGNASASA [FS-2578] the “furin cleavage Z-score” value (7.5 min) was -0.648 (inactive), the “furin cleavage Z-score” value (15 min) was -0.15 (inactive) and the “furin cleavage Z-score” value (30 min) was 0.332 (inactive).

In the case of CARPKRYFTIAGNASASA [FS-2579], the “furin cleavage Z-score” value (7.5 min) is reported as -0.409 (inactive), the “furin cleavage Z-score” value (15 min) is reported as -0.643 (inactive) and the “furin cleavage Z-score” value (30 min) is reported as -0.0555 (inactive).

For CARPKRADTFAGNASASA [FS-2054], the “furin cleavage Z-score” value (7.5 min) was 5.65 (active), the “furin cleavage Z-score” value (15 min) was 7.21 (active) and the “furin cleavage Z-score” value (30 min) was 7.85 (active).

For CARPSGMFDSAGNASASA [HC914], the “furin cleavage Z-score” value (7.5 min) was -0.826 (inactive), the “furin cleavage Z-score” value (15 min) was -0.415 (inactive) and the “furin cleavage Z-score” value (30 min) was -0.285 (inactive).

In the case of CARHIRKRRSAGNASASA [FS-1157], the “furin cleavage Z-score” value (7.5 min) is reported as 13.5 (active), the “furin cleavage Z-score” value (15 min) is reported as 13.3 (active) and the “furin cleavage Z-score” value (30 min) is reported as 9.11 (active).

For CARPKRCPRSAGNASASA [FS-2055], the “furin cleavage Z-score” value (7.5 min) was 7.03 (active), the “furin cleavage Z-score” value (15 min) was 6.47 (active) and the “furin cleavage Z-score” value (30 min) was 5.65 (active).

For CARPSRKRRSAGNASASA [FS-1070], the “furin cleavage Z-score” value (7.5 min) was 12.8 (active), the “furin cleavage Z-score” value (15 min) was 11.6 (active) and the “furin cleavage Z-score” value (30 min) was 9.65 (active).

CASTPCSALLAGNASASA [HC2545] was tested, and the “furin cleavage Z-score” value (7.5 min) was 0.599 (inactive), the “furin cleavage Z-score” value (15 min) was 1.06 and the “furin cleavage Z-score” value (30 min) was 0.284 (inactive).

CATTPLARAAAGNASASA [HC1565] was tested, and the “furin cleavage Z-score” value (7.5 min) was -0.63 (inactive), the “furin cleavage Z-score” value (15 min) was 1.08 and the “furin cleavage Z-score” value (30 min) was -0.687 (inactive).

With CADITKLLLAAGNASASA [HC604] the “furin cleavage Z-score” value (7.5 min) was -1.43 (inactive), the “furin cleavage Z-score” value (15 min) was 0.163 (inactive) and the “furin cleavage Z-score” value (30 min) was 0.0126 (inactive).

With CAEIKRKWRSAGNASASA [FS-21] the “furin cleavage Z-score” value (7.5 min) was 2.15, the “furin cleavage Z-score” value (15 min) was 3.65 (active) and the “furin cleavage Z-score” value (30 min) was 5.04 (active).

CAAGKRKRRSAGNASASA [FS-1299] was tested, and the “furin cleavage Z-score” value (7.5 min) was 12.8 (active), the “furin cleavage Z-score” value (15 min) was 14.7 (active) and the “furin cleavage Z-score” value (30 min) was 10.5 (active).

CAEISRKRRSAGNASASA [FS-649] was tested, and the “furin cleavage Z-score” value (7.5 min) was 10.9 (active), the “furin cleavage Z-score” value (15 min) was 9.94 (active) and the “furin cleavage Z-score” value (30 min) was 7.56 (active).

In the case of CAAGKRVYYLAGNASASA [HC1559], the “furin cleavage Z-score” value (7.5 min) is reported as -0.901 (inactive), the “furin cleavage Z-score” value (15 min) is reported as 0.829 (inactive) and the “furin cleavage Z-score” value (30 min) is reported as -0.892 (inactive).

CAGERRKRRSAGNASASA [FS-425] was tested, and the “furin cleavage Z-score” value (7.5 min) was 14.4 (active), the “furin cleavage Z-score” value (15 min) was 13.6 (active) and the “furin cleavage Z-score” value (30 min) was 11 (active).

In the case of CAEFERRWRSAGNASASA [FS-230], the “furin cleavage Z-score” value (7.5 min) is reported as -1.8 (inactive), the “furin cleavage Z-score” value (15 min) is reported as -0.415 (inactive) and the “furin cleavage Z-score” value (30 min) is reported as 0.059 (inactive).

In the case of CAGSHMKRRSAGNASASA [FS-659], the “furin cleavage Z-score” value (7.5 min) is reported as -0.564 (inactive), the “furin cleavage Z-score” value (15 min) is reported as 0.785 (inactive) and the “furin cleavage Z-score” value (30 min) is reported as 1.98.
